PubChem BioAssay AID602412 (Johns Hopkins Ion Channel Center, 2012)
Some of the results follow. Calls of active or inactive are those of the source.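 Rule for the calls: active = calcium signal rise, corrected for plate position, at least 3 library SD high, with starting brightness within 5 such deviations; inactive = the rest.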

Molecular target: Mas-related G-protein coupled receptor member X1 (Homo sapiens) (UniProt Q96LB2)
Test: activators of human MrgX1 calcium signaling – HEK293 cells, Fluo-4 calcium flux, confirmation (AID 602412)
Conditions: MrgX1-HEK293, Fluo-4 calcium fluorescence, FDSS, at 10 µM; hits give high values

Sequence of Mas-related G-protein coupled receptor member X1 (Homo sapiens) (Q96LB2 whole entry, looked up): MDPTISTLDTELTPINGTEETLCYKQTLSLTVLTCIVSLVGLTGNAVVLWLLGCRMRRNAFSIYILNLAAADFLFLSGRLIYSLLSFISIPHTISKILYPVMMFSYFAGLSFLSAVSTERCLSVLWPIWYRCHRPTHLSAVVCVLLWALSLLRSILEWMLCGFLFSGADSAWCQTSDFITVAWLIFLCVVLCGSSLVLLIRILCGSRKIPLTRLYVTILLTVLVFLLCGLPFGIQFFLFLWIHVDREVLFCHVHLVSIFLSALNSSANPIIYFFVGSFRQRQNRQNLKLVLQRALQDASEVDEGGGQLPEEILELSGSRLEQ

Compound	outcome	activation
OCc1ccc(OCCCOc2cccc3cccnc23)cc1	inactive	
O=C(Nc1nnc(-c2ccccc2)o1)c1cc(-c2cccs2)nc2ccccc12		141% (active)
O=c1c2cc(Br)ccc2nc(-c2cccc(Cl)c2)n1O		415% (active)
COc1ccc(C(=O)NC(=S)NNC(=O)c2c(-c3ccccc3)noc2C)cc1		506% (active)
COc1ccc(OC)c(C(=O)c2ccc(Cl)cc2)c1	inactive	
CC1CCCCN1S(=O)(=O)c1ccc(C(=O)Nc2nnc(-c3cccs3)o2)cc1 (centres undefined)		88.3% (active)
CCCc1cc(=S)n2c([nH]c3ccccc32)c1C#N		266% (active)
Cc1onc(-c2ccccc2)c1C(=O)NNC(=S)NC(=O)c1ccc(F)cc1		636% (active)
Cc1ccc(NC2(C#N)C(=O)Nc3ccccc32)cc1 (centres undefined)		191% (active)
Cc1ccc(-n2[nH]c(C)c(/C=N/N3C(=O)c4cccc5cccc(c45)C3=O)c2=O)cc1		601% (active)
CC1(C(=O)O)CCC(C(=O)Nc2ccc(Cl)c(Cl)c2)C1(C)C (centres undefined)		149% (active)
N=C(N)SCc1cccc2ccccc12		199% (active)
COc1ccc(Nc2nc(-c3cccnc3)nc3ccccc23)cn1		127% (active)
CCCc1[nH]nc2c1C(c1ccc(Br)s1)C(C#N)=C(N)O2 (centres undefined)		141% (active)
O=C(CC(O)(C(F)(F)F)C(F)(F)F)Nc1ccc(Cl)c(Cl)c1		242% (active)
O=C1C(=O)N(CC2COc3ccccc3O2)c2ccccc21 (centres undefined)		226% (active)
Cc1c(C)c2c(OCC(=O)N[C@@H](C(=O)O)c3ccccc3)cc3c(c2oc1=O)CCC(C)(C)O3	inactive	
O=C1Cc2ccccc2Sc2ccc(Cl)cc21		104% (active)
Fc1ccc2[nH]c3c(N4CCSCC4)ncnc3c2c1		252% (active)
CC(C)CC(=O)NC(=S)NNC(=O)c1cccc([N+](=O)[O-])c1		268% (active)

Compound	outcome	activation
COc1ccc(C(=O)NC(=S)NNC(=O)CCc2ccccc2)cc1		595% (active)
O=C(Nc1ccccc1)c1nnsc1S(=O)(=O)c1ccc(Cl)cc1		210% (active)
COC(=O)c1ccc(COC(=O)C2CCN(S(=O)(=O)c3c(Cl)cccc3Cl)CC2)o1	inactive	
O=C(CCN1CCc2ccccc2C(O)(c2ccccc2)C1)c1ccc2c(c1)OCCO2 (centres undefined)		192% (active)
Cc1nc(C)c(-c2csc(NCCc3ccccc3)n2)s1		170% (active)
CCN(CC)c1ccc2oc(=O)c(C)nc2c1	inactive	
Cc1[nH][nH]c(=O)c1C(c1ccc(-c2ccc(Cl)cc2)o1)c1c(C)[nH][nH]c1=O		187% (active)
CCOC(=O)c1[nH]c2ccc(C)cc2c1N=C(C)N(C)C		185% (active)
CCCCC(=O)NNC(=S)NC(=O)C(c1ccccc1)c1ccccc1	inactive	
COc1ccccc1N(CC(=O)N1CCCCC1)S(=O)(=O)c1ccccc1		356% (active)
CC(Oc1ccc2ccccc2c1)C(=O)NNC(=S)NC(=O)c1ccco1 (centres undefined)		265% (active)
COC(=O)c1ccc(C2C3=C(Nc4nnnn42)c2ccccc2OC3)cc1 (centres undefined)	inactive	
CCCc1nc2c(c(=O)c3ccccc3n2C)c(=O)n1C1CCCCCC1		149% (active)
Cc1cc2oc3ccc(NCCC4CCCN4C)cc3c(=O)c2cc1C (centres undefined)		311% (active)
CC(=O)OC(C)C[N+](C)(C)C (centres undefined)		483% (active)
COc1ccc(C(=O)NNC(=S)NC(=O)c2ccccc2)cc1		570% (active)
Cc1ccnc(-n2sc3ccccc3c2=O)n1		170% (active)
COc1ccc2c(c1)OC(O)(C(F)(F)C(F)F)CC2=O (centres undefined)		373% (active)
CC(C)(C)Nc1c(-c2cccs2)nc2ccccn12		181% (active)
